Data on 14 compounds can be found in PubChem BioAssay AID1494157 (National Center for Advancing Translational Sciences (NCATS), 2020).

Results filed as inconclusive are left out. A number with no mark means an inactive call. Calls of active or inactive are those of the source. The call rests on the fitted dose curve.

The assay in a line: Confirmatory qHTS for inhibitors of MERS-S pseudo-typed particle cell entry. The following applies: MERS-S pseudotyped particle entry, luciferase reporter; series mostly up to 57.1 µM; activity change, negative = inhibition: at the top concentration. A general note: Quantitative high-throughput screening tests each substance at several concentrations.
On to `CC(=O)N1CCN(c2ccc(OC[C@H]3CO[C@](Cn4ccnc4)(c4ccc(Cl)cc4Cl)O3)cc2)CC1`, for which the Potency is 7.64 µM (active).
Consider `CN(C)CCOC(c1ccccc1)c1ccc(Br)cc1` (centres undefined), for which the Potency is 17.1 µM (active).
Same read-out and setting: with `COc1ccc2cc1Oc1ccc(cc1)C[C@H]1c3c(cc4c(c3Oc3cc5c(cc3OC)CCN(C)[C@@H]5C2)OCO4)CCN1C` the figure was 1.71 µM (active).
As to `COc1cccc2c1C(=O)c1c(O)c3c(c(O)c1C2=O)C[C@@](O)(C(=O)CO)C[C@@H]3O[C@H]1C[C@H](N)[C@H](OC2CCCCO2)[C@H](C)O1` (some centres undefined), the “activity change, negative = inhibition” value was -19.3%.
On to `CCCCCCCCCCCC[n+]1ccc2ccccc2c1`, for which the Potency is 1.36 µM (active).
As to `Cc1nnc(C(=O)NC(C)(C)c2nc(C(=O)NCc3ccc(F)cc3)c(O)c(=O)n2C)o1`, the Potency was 0.0043 µM (active).
The same measure, in the same setting: as for `COc1cccc2c1C(=O)c1c(O)c3c(c(O)c1C2=O)C[C@@](O)(C(=O)CO)CC3OC1CC(N2CCOC(OC)C2)C(O)C(C)O1` (some centres undefined), the figure is 0.215 µM (active).
On to `O=c1ccc2ccccc2o1`, for which the “activity change, negative = inhibition” value was 0%.
Same read-out and setting: with `CCn1cc(C(=O)O)c(=O)c2cc(F)c(N3CCNC(C)C3)c(F)c21` (centres undefined) the figure was 0%.
As to `CNCCCC12CCC(c3ccccc31)c1ccccc12`, the Potency was 21.5 µM (active).
Regarding `CCN(CC)CCNC(=O)c1c(C)[nH]c(/C=C2\C(=O)Nc3ccc(F)cc32)c1C`, the Potency was 4.29 µM (active).
On the same count and under the same terms, with `O=C1CCc2ccc(OCCCCN3CCN(c4cccc(Cl)c4Cl)CC3)cc2N1` the figure was 12.1 µM (active); with `CN1CCCCC1CCN1c2ccccc2Sc2ccc(S(C)=O)cc21` (centres undefined), 17.1 µM (active).
Take `CC(=O)OCC1=C(C(=O)O)N2C(=O)[C@@H](NC(=O)Cc3cccs3)[C@H]2SC1`: the “activity change, negative = inhibition” value was 0%.
